Measurements: the supplement of paper PMC11732987, “Enantioselective OTUD7B fragment discovery through chemoproteomics screening and high-throughput optimisation” (Communications Chemistry, 2025)

Columns and labels:
Test in all cases: log2 ratio of Biotin-Ahx-Ub-VS probe labelling (fragment/DMSO); higher = less target engagement (more negative = stronger competition), active = hit call of the paper (q ≤ 0.05, log2 ratio ≤ -1)
Details in all cases: compound concentration: 200 uM; treatment time: 3 h
USP34 = USP34 (UniProt Q70CQ2)
Sequence of USP34 (Q70CQ2 whole entry, the tested form may be a part): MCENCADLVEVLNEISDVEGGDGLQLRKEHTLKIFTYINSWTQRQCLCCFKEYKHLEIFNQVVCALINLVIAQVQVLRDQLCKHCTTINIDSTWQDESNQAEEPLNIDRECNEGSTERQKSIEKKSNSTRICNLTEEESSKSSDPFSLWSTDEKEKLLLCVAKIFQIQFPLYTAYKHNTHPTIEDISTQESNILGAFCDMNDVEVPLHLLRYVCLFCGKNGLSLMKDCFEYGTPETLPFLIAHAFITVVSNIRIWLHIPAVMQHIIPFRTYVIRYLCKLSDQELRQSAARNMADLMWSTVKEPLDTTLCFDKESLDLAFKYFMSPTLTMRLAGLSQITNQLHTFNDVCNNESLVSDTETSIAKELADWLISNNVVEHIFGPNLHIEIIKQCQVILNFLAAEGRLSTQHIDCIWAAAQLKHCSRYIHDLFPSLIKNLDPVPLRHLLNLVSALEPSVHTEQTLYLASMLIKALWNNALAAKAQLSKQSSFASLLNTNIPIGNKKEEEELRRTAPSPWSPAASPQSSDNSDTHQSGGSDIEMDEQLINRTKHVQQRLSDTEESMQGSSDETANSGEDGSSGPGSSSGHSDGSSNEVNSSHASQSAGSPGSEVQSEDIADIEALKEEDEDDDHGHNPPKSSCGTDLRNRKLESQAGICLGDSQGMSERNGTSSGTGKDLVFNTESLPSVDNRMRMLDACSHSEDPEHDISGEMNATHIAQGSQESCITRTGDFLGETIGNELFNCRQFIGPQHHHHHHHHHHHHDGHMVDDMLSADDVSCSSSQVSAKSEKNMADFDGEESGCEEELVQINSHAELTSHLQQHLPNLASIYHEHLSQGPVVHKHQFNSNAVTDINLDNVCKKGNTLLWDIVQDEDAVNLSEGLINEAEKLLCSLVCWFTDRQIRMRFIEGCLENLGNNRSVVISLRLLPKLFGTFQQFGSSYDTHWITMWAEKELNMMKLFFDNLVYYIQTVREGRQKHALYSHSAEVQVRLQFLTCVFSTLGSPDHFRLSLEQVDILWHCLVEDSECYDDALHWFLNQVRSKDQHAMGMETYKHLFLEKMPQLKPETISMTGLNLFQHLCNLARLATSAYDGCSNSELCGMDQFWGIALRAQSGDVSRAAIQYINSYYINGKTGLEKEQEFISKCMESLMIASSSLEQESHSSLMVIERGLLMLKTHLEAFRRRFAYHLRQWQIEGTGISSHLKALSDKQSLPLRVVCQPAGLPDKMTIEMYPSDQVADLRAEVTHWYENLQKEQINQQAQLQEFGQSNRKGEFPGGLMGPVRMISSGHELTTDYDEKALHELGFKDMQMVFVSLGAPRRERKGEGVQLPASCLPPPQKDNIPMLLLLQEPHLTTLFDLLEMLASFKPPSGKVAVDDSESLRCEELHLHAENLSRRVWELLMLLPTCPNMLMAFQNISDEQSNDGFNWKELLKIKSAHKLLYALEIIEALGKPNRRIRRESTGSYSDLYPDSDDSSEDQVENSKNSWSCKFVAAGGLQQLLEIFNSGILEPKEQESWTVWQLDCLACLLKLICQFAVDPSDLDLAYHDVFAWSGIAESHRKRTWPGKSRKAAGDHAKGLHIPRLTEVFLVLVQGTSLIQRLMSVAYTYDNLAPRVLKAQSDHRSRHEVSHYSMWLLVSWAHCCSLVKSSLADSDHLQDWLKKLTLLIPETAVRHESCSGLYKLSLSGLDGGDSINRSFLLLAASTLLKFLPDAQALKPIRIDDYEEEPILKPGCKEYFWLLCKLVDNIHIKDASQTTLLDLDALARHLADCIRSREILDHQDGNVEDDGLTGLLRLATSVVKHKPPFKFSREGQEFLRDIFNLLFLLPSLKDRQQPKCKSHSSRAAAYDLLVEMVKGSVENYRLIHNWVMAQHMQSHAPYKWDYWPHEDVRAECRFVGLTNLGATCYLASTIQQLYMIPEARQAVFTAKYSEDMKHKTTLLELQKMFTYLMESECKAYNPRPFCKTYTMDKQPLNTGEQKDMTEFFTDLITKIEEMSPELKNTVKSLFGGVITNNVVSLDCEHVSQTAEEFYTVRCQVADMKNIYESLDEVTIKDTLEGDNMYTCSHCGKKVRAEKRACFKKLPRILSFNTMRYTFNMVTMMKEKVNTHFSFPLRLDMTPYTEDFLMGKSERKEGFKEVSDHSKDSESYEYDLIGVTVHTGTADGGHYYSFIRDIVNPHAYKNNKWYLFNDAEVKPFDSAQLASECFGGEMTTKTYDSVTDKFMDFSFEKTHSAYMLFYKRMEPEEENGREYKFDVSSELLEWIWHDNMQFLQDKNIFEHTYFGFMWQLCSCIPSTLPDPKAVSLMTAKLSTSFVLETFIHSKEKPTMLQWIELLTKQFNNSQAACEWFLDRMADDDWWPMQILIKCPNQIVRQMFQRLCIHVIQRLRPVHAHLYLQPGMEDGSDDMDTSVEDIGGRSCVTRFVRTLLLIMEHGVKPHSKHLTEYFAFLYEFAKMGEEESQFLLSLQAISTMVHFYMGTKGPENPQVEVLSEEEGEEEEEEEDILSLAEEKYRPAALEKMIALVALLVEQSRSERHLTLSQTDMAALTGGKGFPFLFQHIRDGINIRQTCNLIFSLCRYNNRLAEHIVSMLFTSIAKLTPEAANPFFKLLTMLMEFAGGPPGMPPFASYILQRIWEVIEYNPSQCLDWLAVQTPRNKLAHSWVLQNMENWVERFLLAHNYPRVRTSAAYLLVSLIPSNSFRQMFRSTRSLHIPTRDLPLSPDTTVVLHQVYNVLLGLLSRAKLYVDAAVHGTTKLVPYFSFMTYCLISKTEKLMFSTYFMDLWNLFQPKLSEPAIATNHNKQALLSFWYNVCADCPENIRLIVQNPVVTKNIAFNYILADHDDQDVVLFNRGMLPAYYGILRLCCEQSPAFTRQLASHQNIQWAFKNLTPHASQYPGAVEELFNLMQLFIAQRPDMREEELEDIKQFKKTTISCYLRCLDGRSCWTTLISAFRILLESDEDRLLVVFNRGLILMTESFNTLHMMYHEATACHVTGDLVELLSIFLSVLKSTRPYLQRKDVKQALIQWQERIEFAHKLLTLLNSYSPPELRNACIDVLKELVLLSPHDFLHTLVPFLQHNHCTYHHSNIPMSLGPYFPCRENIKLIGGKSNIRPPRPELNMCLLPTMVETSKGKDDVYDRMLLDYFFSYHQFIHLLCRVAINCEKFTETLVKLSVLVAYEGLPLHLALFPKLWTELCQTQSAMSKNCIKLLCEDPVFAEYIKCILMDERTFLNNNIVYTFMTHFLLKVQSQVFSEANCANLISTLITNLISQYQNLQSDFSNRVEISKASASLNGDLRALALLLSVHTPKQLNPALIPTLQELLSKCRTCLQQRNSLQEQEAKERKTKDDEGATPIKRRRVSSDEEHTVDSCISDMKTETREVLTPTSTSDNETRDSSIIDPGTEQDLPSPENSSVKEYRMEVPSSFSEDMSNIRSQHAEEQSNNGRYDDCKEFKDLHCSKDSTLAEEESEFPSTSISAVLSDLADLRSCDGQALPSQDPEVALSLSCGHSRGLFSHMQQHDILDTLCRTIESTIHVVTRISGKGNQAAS
Outline: (§1)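 Labelled DUBs from HEK293T lysate were NeutrAvidin-enriched, digested with LysC and trypsin, and run by diaPASEF LC-MS/MS. Before that, each 495 µg sample in Tris/CHAPS/IGEPAL buffer with protease inhibitors was treated in triplicate with fragment at 200 µM or vehicle for 3 h, then with Biotin-Ahx-Ub-VS at 0.5 µM final for 1 h. Values are average log2 ratios of fragment over vehicle by unpaired t-test, based on global-median-normalised Spectronaut label-free quantities from proteins with ≥2 unique peptides.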

USP36 = molecular target: T1, USP36 (UniProt Q9P275)
T1 sequence (whole entry): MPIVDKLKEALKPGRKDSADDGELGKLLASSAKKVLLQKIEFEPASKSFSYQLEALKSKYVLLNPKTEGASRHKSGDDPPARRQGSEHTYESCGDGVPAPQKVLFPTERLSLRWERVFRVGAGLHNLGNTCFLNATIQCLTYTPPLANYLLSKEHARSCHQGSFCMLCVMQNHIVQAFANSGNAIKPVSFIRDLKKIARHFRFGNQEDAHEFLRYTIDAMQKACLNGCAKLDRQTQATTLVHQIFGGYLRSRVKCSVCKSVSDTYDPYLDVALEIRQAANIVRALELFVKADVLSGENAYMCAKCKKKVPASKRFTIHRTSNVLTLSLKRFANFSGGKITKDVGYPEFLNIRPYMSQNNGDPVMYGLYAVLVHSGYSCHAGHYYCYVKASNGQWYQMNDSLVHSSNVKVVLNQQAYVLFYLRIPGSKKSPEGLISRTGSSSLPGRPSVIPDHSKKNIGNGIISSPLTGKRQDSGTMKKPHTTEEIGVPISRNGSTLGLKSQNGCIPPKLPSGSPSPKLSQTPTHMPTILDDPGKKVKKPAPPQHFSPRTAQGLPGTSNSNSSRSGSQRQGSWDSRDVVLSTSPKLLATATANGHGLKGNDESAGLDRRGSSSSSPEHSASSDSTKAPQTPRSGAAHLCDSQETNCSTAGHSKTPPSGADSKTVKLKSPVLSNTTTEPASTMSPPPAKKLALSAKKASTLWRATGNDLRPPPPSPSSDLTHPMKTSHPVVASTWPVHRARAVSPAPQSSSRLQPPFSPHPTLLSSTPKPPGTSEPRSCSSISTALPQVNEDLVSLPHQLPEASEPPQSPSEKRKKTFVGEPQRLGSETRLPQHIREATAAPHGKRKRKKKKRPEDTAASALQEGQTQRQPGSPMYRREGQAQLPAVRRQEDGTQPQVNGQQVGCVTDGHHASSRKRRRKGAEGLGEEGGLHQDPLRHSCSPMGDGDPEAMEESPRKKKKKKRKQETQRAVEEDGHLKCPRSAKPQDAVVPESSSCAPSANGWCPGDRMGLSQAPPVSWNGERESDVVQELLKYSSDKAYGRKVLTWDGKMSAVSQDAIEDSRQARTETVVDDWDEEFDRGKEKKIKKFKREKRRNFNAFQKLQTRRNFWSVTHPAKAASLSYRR
Outline: as §1

USP38 = molecular target: T2, USP38 (UniProt Q8NB14)
T2 sequence (whole entry): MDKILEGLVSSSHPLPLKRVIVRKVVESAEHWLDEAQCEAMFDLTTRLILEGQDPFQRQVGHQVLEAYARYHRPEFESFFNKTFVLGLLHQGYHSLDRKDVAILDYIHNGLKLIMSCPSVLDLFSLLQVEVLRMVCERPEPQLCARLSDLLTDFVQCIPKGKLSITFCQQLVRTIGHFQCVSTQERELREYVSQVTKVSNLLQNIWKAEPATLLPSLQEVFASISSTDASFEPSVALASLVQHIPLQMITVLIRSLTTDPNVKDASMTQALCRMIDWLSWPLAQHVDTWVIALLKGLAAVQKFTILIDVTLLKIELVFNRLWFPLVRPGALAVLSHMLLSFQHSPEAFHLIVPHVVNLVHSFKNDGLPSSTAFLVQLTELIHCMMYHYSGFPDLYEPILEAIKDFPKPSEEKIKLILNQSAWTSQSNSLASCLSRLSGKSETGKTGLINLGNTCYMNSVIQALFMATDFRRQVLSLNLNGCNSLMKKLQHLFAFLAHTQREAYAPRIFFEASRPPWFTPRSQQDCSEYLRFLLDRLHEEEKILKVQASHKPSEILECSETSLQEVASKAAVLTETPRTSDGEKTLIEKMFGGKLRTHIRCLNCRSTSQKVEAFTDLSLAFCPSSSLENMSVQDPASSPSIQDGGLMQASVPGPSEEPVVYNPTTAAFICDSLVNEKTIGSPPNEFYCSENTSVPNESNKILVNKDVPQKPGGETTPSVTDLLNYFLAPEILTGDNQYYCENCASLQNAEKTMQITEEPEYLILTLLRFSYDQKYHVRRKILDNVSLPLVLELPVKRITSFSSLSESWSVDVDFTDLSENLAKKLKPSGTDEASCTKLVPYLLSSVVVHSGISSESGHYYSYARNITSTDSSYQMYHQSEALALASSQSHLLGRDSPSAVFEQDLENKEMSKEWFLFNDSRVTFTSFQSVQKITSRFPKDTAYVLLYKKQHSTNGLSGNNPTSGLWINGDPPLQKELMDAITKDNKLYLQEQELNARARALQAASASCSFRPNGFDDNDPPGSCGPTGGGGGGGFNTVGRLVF
Outline: as §1

USP39 = molecular target: T3, USP39 (UniProt Q53GS9)
T3 sequence (whole entry): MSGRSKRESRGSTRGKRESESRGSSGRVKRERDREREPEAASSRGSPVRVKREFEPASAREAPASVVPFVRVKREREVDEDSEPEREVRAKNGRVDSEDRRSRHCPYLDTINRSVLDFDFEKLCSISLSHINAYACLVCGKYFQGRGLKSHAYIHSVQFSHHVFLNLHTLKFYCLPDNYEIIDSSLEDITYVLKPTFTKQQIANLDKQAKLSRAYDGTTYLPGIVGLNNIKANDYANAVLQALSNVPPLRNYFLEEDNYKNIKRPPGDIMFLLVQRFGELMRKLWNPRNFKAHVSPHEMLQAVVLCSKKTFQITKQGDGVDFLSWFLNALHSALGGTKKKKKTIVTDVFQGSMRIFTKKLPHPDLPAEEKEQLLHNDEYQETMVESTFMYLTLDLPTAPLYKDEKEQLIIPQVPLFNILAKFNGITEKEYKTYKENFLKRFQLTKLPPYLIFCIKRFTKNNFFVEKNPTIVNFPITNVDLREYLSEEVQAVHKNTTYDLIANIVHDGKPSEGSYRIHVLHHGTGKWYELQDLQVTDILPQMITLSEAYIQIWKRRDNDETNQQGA
Outline: as §1

USP4 = molecular target: T4, USP4 (UniProt Q13107)
T4 sequence (whole entry): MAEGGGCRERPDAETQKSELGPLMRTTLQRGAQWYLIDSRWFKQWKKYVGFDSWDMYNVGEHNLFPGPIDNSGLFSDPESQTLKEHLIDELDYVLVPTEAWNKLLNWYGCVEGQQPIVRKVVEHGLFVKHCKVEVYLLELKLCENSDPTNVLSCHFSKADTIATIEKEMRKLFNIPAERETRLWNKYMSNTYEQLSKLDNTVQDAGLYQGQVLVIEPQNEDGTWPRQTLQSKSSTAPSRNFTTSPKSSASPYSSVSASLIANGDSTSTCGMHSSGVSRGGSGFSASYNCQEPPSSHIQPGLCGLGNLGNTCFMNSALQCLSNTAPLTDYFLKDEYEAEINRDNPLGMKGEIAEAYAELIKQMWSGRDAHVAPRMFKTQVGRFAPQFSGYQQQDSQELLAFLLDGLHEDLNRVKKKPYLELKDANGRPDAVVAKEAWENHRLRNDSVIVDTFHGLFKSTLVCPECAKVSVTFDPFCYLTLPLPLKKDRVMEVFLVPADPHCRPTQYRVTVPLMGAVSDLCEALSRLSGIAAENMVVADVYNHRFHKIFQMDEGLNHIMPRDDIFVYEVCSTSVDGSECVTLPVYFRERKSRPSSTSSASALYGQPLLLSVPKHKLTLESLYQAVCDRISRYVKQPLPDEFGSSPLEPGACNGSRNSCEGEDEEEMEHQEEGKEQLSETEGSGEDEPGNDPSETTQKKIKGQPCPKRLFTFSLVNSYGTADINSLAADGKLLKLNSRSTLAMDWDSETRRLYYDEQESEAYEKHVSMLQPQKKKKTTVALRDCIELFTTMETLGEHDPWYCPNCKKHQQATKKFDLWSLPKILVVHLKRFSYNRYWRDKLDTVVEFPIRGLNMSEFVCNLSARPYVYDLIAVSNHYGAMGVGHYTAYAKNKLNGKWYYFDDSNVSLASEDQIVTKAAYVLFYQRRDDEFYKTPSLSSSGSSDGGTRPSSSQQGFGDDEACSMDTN
Outline: as §1

Measured: log2 ratio of Biotin-Ahx-Ub-VS probe labelling

CN1c2ccccc2C(NC(=O)CCl)CS1(=O)=O (stereo not given)
inactive: USP34 -0.111 | USP36 -0.287 | USP38 -0.071 | USP39 0.00949 | USP4 0.0683
